Measured values from PubChem BioAssay AID1259343 (VanderVen Lab, College of Veterinary Medicine, Cornell …, 2017).
Among all 6,200 compounds or so, about 2,900 (47%) were called active. No stated cut-off is given here; in the data, active means inhibition above about 50%; inactive means the rest. So high a share suggests a set chosen from earlier hits. The list shows a part of the results.

assay: Mycobacterium tuberculosis growth inhibition, primary screen (AID 1259343); details: inhibition: at 10 µM, active compounds read high; outcome: 10 uM

SMILES | inhibition
COc1cc(C2=NC(=Cc3ccc(N4CCOCC4)s3)C(=O)O2)cc(OC)c1OC | 79.7% (active)
Cc1c(O)cccc1C(=O)NC1CC(=O)N(CC2CCCCC2)C1 (stereo not given) | -18.6% (inactive)
FC(F)Oc1ccc(-c2n[nH]c(=S)n2N=Cc2ccc3c(c2)OCCO3)cc1 | 85.8% (active)
Cc1ccc(Cl)c(OCCCOc2cccc3cccnc23)c1 | 71.6% (active)
N#Cc1c(NC(=O)c2ccc([N+](=O)[O-])s2)sc2c1CCCC2 | 99.4% (active)
C=CCNC(=S)NN=C1CCCCc2ccccc21 | -17.9% (inactive)
O=S(=O)(Nc1nc2ccccc2nc1Nc1ccc2c(c1)OCO2)c1cccc2nsnc12 | -10.2% (inactive)
CCc1ccc(OCc2ccccc2C(=O)Nc2ccc3nc(C)cc(N)c3c2)cc1 | 33.8% (inactive)
Cc1sc(NC(=O)C2CC2)c(C(=O)N2CCc3ccccc32)c1C | -6.91% (inactive)
O=C(NCC1CCCCO1)c1cc(COc2c(F)cccc2F)on1 (stereo not given) | 65.1% (active)
CN(C)C=Nc1ccc(OC(F)F)c(Cl)c1 | 92% (active)
O=C(NS(=O)(=O)c1cncc(Br)c1)c1ccc(OC(F)(F)F)cc1 | 18.9% (inactive)
O=c1ccc(-c2ccccc2)nn1Cc1cccc(Cl)c1 | 92.4% (active)
O=S(=O)(Nc1cc(Cl)ccc1F)c1cc(Cl)ccc1Cl | 28.1% (inactive)
COc1ccc(C(=O)N2CCCC(C(=O)c3ccc(-c4ccccc4)c(F)c3)C2)o1 (stereo not given) | inactive
Cc1nc(Cc2nnc(SCC(=O)c3ccc(Cl)s3)o2)cs1 | 9.62% (inactive)
NC(=O)c1ccc(C(=O)N2CCC(=Cc3ccccc3)CC2)cc1 | -6.19% (inactive)
OC(c1cccc(F)c1)c1ncc(-c2ccc(C(F)(F)F)cc2)[nH]1 (stereo not given) | 19% (inactive)
O=C1NC(=S)C(=Cc2ccc(-c3nc4ccccc4s3)o2)S1 | 77.4% (active)
O=C(NS(=O)(=O)c1ccc(Br)s1)c1ccc(Cl)cc1Cl | 82.9% (active)
Cc1ccc(NC2=C(Cl)C(=O)N(CC(C)C)C2=O)cc1 | 73.8% (active)
CC(=O)Nc1ccc(Sc2ncnc3sccc23)cc1 | 0.26% (inactive)
COc1ccc(-c2noc(CN3CCCC(OCc4ccccn4)C3)n2)cc1 (stereo not given) | 50.2% (active)
Cc1ccc(C)c2c(C)c(C(=O)NCC3(C)CCCO3)oc12 (stereo not given) | 38.4% (inactive)
O=C(O)c1sc(Br)c(I)c1I | 7.67% (inactive)

SMILES | inhibition
Cc1cc(Oc2ccc3c(C4CC4)noc3n2)ccc1F | 58.7% (active)
Fc1ccc(F)c(NC(=S)NC2CCCCC2)c1 | 42% (inactive)
c1nc(NC2CCCCCC2)c2c3c(sc2n1)CCCC3 | 94.5% (active)
CC(Oc1ccc(-n2cnc(-c3ccccc3)c2)cc1)C(N)=O (stereo not given) | 43.6% (inactive)
Nc1ccc(-c2nc3cc(Cl)ccc3o2)cc1 | 90.3% (active)
Cc1ccc(NC2CCCN(C(=O)C3CCCCC3)C2)cc1C (stereo not given) | 49% (inactive)
CCS(=O)(=O)c1ccc(NC(=O)Cc2ccc(Cl)c(Cl)c2)cc1 | 41.3% (inactive)
COc1ccc(CN(C)C2CC(=O)N(c3c(C)cccc3C)C2=O)c(OC)c1 (stereo not given) | 101% (active)
O=C(NCc1cccs1)c1cc(Br)ccc1F | 83.2% (active)
COc1cccc(C=CC(=O)c2ccc(Cl)c(Cl)c2)c1OC | 44.5% (inactive)
S=c1oc(-c2cccc(Cl)c2)nn1CN1CCC(c2nnc3ccccn23)CC1 | 22.7% (inactive)
c1ccc(CSc2ncnc3c2nnn3Cc2ccccc2)cc1 | -43.1% (inactive)
CCCCc1ccc(-n2c(C)c(C)n3c4c(=O)n(CCCO)c(=O)n(C)c4nc23)cc1 | 46.3% (inactive)
O=S(CSc1nc(Br)ns1)c1nc(Br)ns1 (stereo not given) | 102% (active)
CC1CCCC(NC(=O)c2cncc(Br)c2)C1 (stereo not given) | -31% (inactive)
CC(C)c1ccc(Oc2ccc3nnnn3n2)cc1 | 55.6% (active)
CC(C)c1cc(C(=O)NCc2nc(Cc3cccs3)no2)n(C)n1 | 13.7% (inactive)
CCc1cc(=O)[nH]c(-n2nc(C)cc2NC(=O)c2ccco2)n1 | 100% (active)
NC(=N/N=C\c1ccc(Cl)cc1)N/N=C\c1ccc(Cl)cc1 | 101% (active)
COc1ccc(NC(=O)C2Cc3ccc(C)cc3S2)cc1 (stereo not given) | 21.4% (inactive)
CC(C)NC(=S)NN=Cc1cccs1 | 100% (active)
CN(C)c1ccc(C=Cc2ccc3c4ccccc4ccc3[n+]2-c2ccccc2)cc1 | -1.83% (inactive)
Cc1ccc(C)c(C(C)CNC(=O)c2cnccn2)c1 (stereo not given) | 21.5% (inactive)
COc1cc(NC(=O)CSc2ncnc3c2cnn3C)cc(OC)c1 | 35.5% (inactive)
CNc1snc(C)c1C(=O)OCc1ccc(-n2cccn2)cc1 | 50.2% (active)

SMILES | inhibition
Cc1cc(C)nc(NN=Cc2cc(Br)cc(Br)c2O)n1 | 102% (active)
Cc1ccccc1OCC(=O)N1CCOC(COc2cccc(C(F)(F)F)c2)C1 (stereo not given) | 6.21% (inactive)
CN(Cc1cc(-c2ccccc2)no1)Cc1cccc2nonc12 | 27.9% (inactive)
COc1cc(C(=O)NS(=O)(=O)c2ccc(Cl)cc2)ccc1OC(C)C | 28.1% (inactive)
Cc1cccc2c(=O)[nH]c(Cn3nnn(-c4cccs4)c3=O)nc12 | -0.78% (inactive)
Cc1ccc(OCCCn2cnc3ccccc32)cc1 | 36% (inactive)
CC1CCc2nc(NC(=O)Cc3c(F)cccc3Cl)sc2C1 (stereo not given) | 59.4% (active)
O=c1cccnn1CCNS(=O)(=O)c1ccc(Cl)s1 | 99.9% (active)
O=C(CN1CCCc2cccc(F)c21)Nc1cccc(F)c1 | 2.21% (inactive)
CCN1CCc2c(sc3nc(C4CCCCC4)nc(N4CCNCC4)c23)C1 | 50.1% (active)
COc1cc(C=Cc2ccc3ccccc3n2)cc(Cl)c1OC | 26.8% (inactive)
O=C(Oc1ccc2oc(=O)sc2c1)C1CCCCC1 | 75.1% (active)
Cc1nc(N2CCCCC2)c2c3c(sc2n1)CC(C)CC3 (stereo not given) | -32.2% (inactive)
O=C(Nc1ccc(OCc2ccco2)c(Cl)c1)N1CCOCC1 | 79% (active)
COc1ccc(-c2nc(CN3CCN(c4nc5ccccc5s4)CC3)c(C)o2)c(OC)c1 | 15.8% (inactive)
COc1ccc(C=NOCc2ccc(Cl)c(Cl)c2)c(OC)c1 | 32.8% (inactive)
Cc1ccc(CSc2nc(CC(=O)NCc3cccs3)cs2)cc1 | 60.2% (active)
CCOc1ccc(NC(=O)CCSc2nnc(C)s2)cc1 | 91.3% (active)
Cc1ccc(C)c(S(=O)(=O)Nc2ccc(Cl)cc2F)c1 | 0.55% (inactive)
Brc1ccc(CSc2nnc(-c3ccc4c(c3)OCO4)o2)cc1 | 59.2% (active)
c1ccc2c(c1)oc1c(N3CCCCCC3)ncnc12 | -12.7% (inactive)
O=C(O)CC[N+](=O)[O-] | 98.6% (active)
c1cc2c3c(cccc3c1)/C(=N/OCC1CO1)C2 (stereo not given) | 101% (active)
O=C(CC1CCCC1)NCCCNC(=O)CC1CCCC1 | 7.09% (inactive)
CCN(CC)CCCC(C)NC(=O)c1cc(-c2ccc(OC)cc2)nc2cc(C(C)(C)C)nn12 (stereo not given) | 58.1% (active)

SMILES | inhibition
CC(C)(C)C(=O)Nc1nc(-c2cccc(Br)c2)cs1 | 57.1% (active)
CC(=NN=c1sc2ccccc2n1C)c1ccccc1Br | 11.9% (inactive)
O=C(CCc1n[nH]c(=S)[nH]c1=O)NCc1cccc(C(F)(F)F)c1 | -13.8% (inactive)
c1ccc2c(c1)oc1c(NC3CCCCC3)ncnc12 | -31.2% (inactive)
Cc1ccc(O)c(S(=O)(=O)N2CCCc3cc(F)c(F)cc32)c1 | 3.27% (inactive)
CCn1cnc2cc(-c3ccc(Cl)cc3)sc2c1=O | 29.3% (inactive)
CCCC1CC(=O)CC(=O)C1 | -33.8% (inactive)
CCCOC(=O)c1ccc(NCN2C(=O)c3ccccc3C2=O)cc1 | 93.9% (active)
Cc1ccccc1CNCc1cn(-c2ccccc2)nc1-c1ccc2c(c1)OCO2 | 60.9% (active)
Cc1nnc(SCc2cccc3ccccc23)[nH]c1=O | 88.9% (active)
CC(=NNC(=O)COc1ccc(F)cc1)c1ccc2c(c1)Nc1ccccc1S2 | 16% (inactive)
CCCC(=O)NC(=S)Nc1ccc2nn(-c3ccccc3)nc2c1 | 79.1% (active)
COCc1cccc(C(=O)Nc2nc(C3CC3)cs2)c1 | 5.98% (inactive)
Cc1cc(C)cc(-c2n[nH]c(=S)o2)c1 | 101% (active)
Cc1sc2nc[nH]c(=S)c2c1C | 88.8% (active)
CCc1ccc(S(=O)(=O)c2cnc3ccc(C)cc3c2N2CCC3(CC2)OCCO3)cc1 | 67.2% (active)
O=C(/C=C/c1cc(C(F)(F)F)ccc1Cl)NCc1ccon1 | -0.62% (inactive)
O=C(O)C1CC=CCC1C(=O)Nc1ccc(N2CCN(c3cccc(Cl)c3Cl)CC2)cc1 (stereo not given) | 21.6% (inactive)
Cc1cc(C(=O)Nc2ccc3c(c2)OC2(CCCC2)O3)c(C)o1 | 56% (active)
CCN1CCc2c(sc(NC(=O)C3CC3)c2-c2nc3ccccc3s2)C1 | 36% (inactive)
Cc1occc1-c1nnc(SCc2nnc(-c3ccco3)o2)o1 | 92.5% (active)
O=c1c(O)cccc2cc(O)c(O)c(O)c12 | 64.6% (active)
CC(C)(C)C(=O)COC(=O)CNC(=O)c1ccccc1 | 93.8% (active)
Cc1occc1C(=O)N1CCCC(C(=O)c2ccc(Oc3ccccc3)cc2)C1 (stereo not given) | 17% (inactive)
O=C(CC12CC3CC(CC(C3)C1)C2)N=C1N=C2C=CC=CN2Cc2ccccc21 | -15.7% (inactive)
